Source: PubChem (National Center for Advancing Translational Sciences (NCATS))
Rab9 promoter act = Rab9 promoter activation | Huh7 Rab9 promoter-luciferase reporter, luminescence, 24 h | Potency, µM (series often up to 9.22 µM), usual class: activators | hit rate 2.8% among 320,000; also: nearly all actives have a fitted effect of over 60% in size
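Cell-based reporter: Huh7 stable for Rab9 promoter-driven luciferase, plated in reduced-serum medium with 10% FBS at 1500 cells/well, compound-treated 24 h at 37 °C, luminescence read after 10 min reagent.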
ELG1 genotoxic = genotoxicity induction in ELG1-luciferase HEK293T cells. HEK293T ELG1-luciferase reporter, luminescence, 16 h. Potency, µM (doses to about 46 µM), actives largely listed as activators. hit rate 1.3% among 330,000; also: nearly all actives have a fitted effect of over 60% in size
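Luminescence read-out: rising ELG1-luciferase signal, reflecting elevated ELG1 protein under genetic stress, flags genotoxic compounds. Cells were treated for 16 hr at 37 °C before ONE-Glo detection.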
FLuc counter = firefly luciferase modulation, counter-screen for miR-21 project | P08659 | purified FLuc, Km substrates, luminescence inhibition | Potency, µM (doses to about 57.5 µM), most hits filed as inhibitors | hit rate 6.9% among 360,000 | AID 588342; also: nearly all actives have a fitted effect of over 55% in size
Target sequence (P08659 whole entry, looked up): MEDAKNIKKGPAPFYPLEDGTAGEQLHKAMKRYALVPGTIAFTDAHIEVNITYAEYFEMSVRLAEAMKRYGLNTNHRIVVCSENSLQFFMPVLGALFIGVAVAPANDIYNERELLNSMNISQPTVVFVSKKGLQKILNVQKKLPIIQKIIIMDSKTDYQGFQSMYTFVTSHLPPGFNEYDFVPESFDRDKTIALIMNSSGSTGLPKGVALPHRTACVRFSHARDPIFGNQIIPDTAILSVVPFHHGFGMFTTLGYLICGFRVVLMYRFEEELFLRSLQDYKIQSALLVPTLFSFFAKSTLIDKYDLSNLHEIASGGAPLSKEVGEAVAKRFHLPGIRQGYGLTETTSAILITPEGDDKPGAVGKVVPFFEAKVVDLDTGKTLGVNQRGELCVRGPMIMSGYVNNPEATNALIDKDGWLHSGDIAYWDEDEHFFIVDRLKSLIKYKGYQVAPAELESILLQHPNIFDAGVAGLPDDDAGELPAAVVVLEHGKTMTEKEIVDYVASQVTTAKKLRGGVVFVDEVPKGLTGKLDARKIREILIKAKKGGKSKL
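Biochemical qHTS of compounds, final roughly 60 µM downward over six points, against 10 nM purified firefly luciferase using Km concentrations of substrates (10 uM D-luciferin, 10 uM ATP) in Tris acetate pH 7.5 buffer; luminescence output.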
ELG1 DNA repair = blocks ELG1-dependent DNA repair in HEK293T cells; HEK293T ELG1-luciferase reporter, luminescence, 16 h; DNA damage induced by 5-fluorouridine; Potency, µM (highest dose often 46.1 µM), actives largely listed as inhibitors; hit rate 2.3% among 330,000; AID 504467; also: nearly all actives have a fitted effect of over 55% in size
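5-Fluorouridine DNA damage + compound/DMSO, 2,000 cells/well, 16 h, 37 °C/5% CO2. ONE-Glo, 30 min RT, luminescence. Readout = decrease in reporter signal.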
NPC1 prom act = activators of NPC1 promoter; Huh7 NPC1 promoter luciferase reporter, 24 h; Potency, µM (titrated, usually from 9.22 µM), most hits filed as activators; hit rate 2.4% among 320,000; AID 485313; also: nearly all actives have a fitted effect of over 60% in size
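Quantitative HTS used a cell-based reporter: Huh7 cells stably bearing the NPC1 promoter upstream of luciferase were treated with compounds for 24 h, and promoter activation was read as luminescence.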
SMN2 splice enh = SMN2 splice variant enhancement; Potency, µM (titrated, usually from 46.1 µM), actives largely listed as activators; hit rate 2.8% among 210,000; AID 1458; HEK293 SMN2-luciferase splicing reporter, luminescence, 30-36 h; also: nearly all actives have a fitted effect of over 55% in size
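qHTS luciferase splicing reporter: luminescence rises when SMN2 exon 7 is included in transfected HEK293 cells. Compound exposure lasted 30-36 h at 37C, with 4.5 mM final sodium butyrate as control, followed by a ONE-Glo read.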
Numbers stand for hits; ! = a repeat was not active; [ ] = another dose, or the depositor's remark. Rows were chosen to be rich in hits. Some 9.4% of all compounds tested hit in one or more screens of this group. Calls follow the shape of the dose curve; as a rule, active = well fitted curve in the direction sought with a large enough effect; inconclusive = small, poorly fitted or top-dose-only effect, or another doubt; inactive = no such curve, though single readings can be large; an effect the other way counts as inactive or inconclusive.

For Cc1cccc(NC(=O)CSc2nc3c(sc4ccccc43)c(=O)n2CCCC(=O)NC2CCCC2)c1 the results were FLuc counter inactive and SMN2 splice enh inactive.
Cc1cc(=O)oc2cc(OCC(=O)Nc3nccs3)ccc12 was read as Rab9 promoter act 4µM, ELG1 genotoxic 10µM, FLuc counter 5.4µM, ELG1 DNA repair inconclusive and NPC1 prom act 2µM.
`Cn1cccc1C(=O)NC(=O)COC(=O)c1ccccc1O` gave Rab9 promoter act inactive, ELG1 genotoxic inactive, FLuc counter inactive, ELG1 DNA repair inactive, NPC1 prom act inactive and SMN2 splice enh 35µM.
Screening O=C(O)Cn1c(SCc2ccccc2)nc2ccccc21 returned Rab9 promoter act inactive, ELG1 genotoxic inactive, FLuc counter inconclusive, ELG1 DNA repair inactive, NPC1 prom act inactive and SMN2 splice enh inactive.
For O=C(Nc1ccc(NC(=O)c2ccco2)nc1)c1ccccn1 the results were Rab9 promoter act 0.71µM, ELG1 genotoxic inconclusive, FLuc counter 6µM, ELG1 DNA repair inconclusive, NPC1 prom act 0.45µM and SMN2 splice enh 14µM.
For COc1cc(/C=N/NC(=O)CCn2nnc3ccccc32)ccc1O the results were Rab9 promoter act inactive, ELG1 genotoxic inactive, FLuc counter 15µM, ELG1 DNA repair inactive, NPC1 prom act inactive and SMN2 splice enh inactive.
Screening CCOc1ccc(-c2nnc(N(CC)C(=O)C3CCC3)s2)cc1 returned Rab9 promoter act inactive, ELG1 genotoxic inconclusive, FLuc counter 7.6µM, ELG1 DNA repair inactive, NPC1 prom act inactive and SMN2 splice enh inactive.
NNCCc1ccccc1 was read as Rab9 promoter act 14µM!, ELG1 genotoxic inactive, FLuc counter inconclusive, ELG1 DNA repair inconclusive, NPC1 prom act inactive and SMN2 splice enh inactive.
`CCCNC(=O)CCC(=O)N1Cc2cccc(OC)c2Oc2ncccc21` gave FLuc counter inactive.
For COc1ccc(Oc2nccc(-c3ccccc3)c2C#N)cc1 the results were Rab9 promoter act inconclusive, ELG1 genotoxic inactive, FLuc counter 12µM, ELG1 DNA repair inconclusive, NPC1 prom act inconclusive and SMN2 splice enh inactive.
Screening O=C(CSc1ccc(-c2ccccn2)nn1)Nc1ccc(F)c(F)c1 returned Rab9 promoter act inactive, ELG1 genotoxic inconclusive, FLuc counter 13µM, ELG1 DNA repair inconclusive and NPC1 prom act inactive.
Screening O=C(NCCc1ccccc1)C(=O)NCC1CCCN1S(=O)(=O)c1ccccc1 (stereo not drawn) returned Rab9 promoter act inactive, ELG1 genotoxic inactive, FLuc counter inactive, ELG1 DNA repair inconclusive and NPC1 prom act inactive.
For O=C(c1ccc(NC(=O)C2(c3ccccc3)CCOCC2)cc1)N1CCOCC1 the results were FLuc counter inactive and SMN2 splice enh inactive.
For O=C(NCCCCNC(=O)c1cccs1)c1cccs1 the results were Rab9 promoter act inactive, ELG1 genotoxic inactive, FLuc counter inactive, ELG1 DNA repair inactive, NPC1 prom act inactive and SMN2 splice enh inactive.
Screening Cc1nc(CC(=O)Nc2cccc(C)c2C)cs1 returned FLuc counter inactive and SMN2 splice enh inactive.
Screening COc1ccc(Cn2c(C(=O)O)c(CNCc3ccc(C)o3)c3ccc(OC)cc32)cc1 returned FLuc counter inactive.
COc1cccc(/C=N/NC(=O)c2cnccn2)c1O was read as Rab9 promoter act inactive, ELG1 genotoxic inactive, FLuc counter 15µM, ELG1 DNA repair inactive and NPC1 prom act inactive.
Screening CCOc1ccc(-c2nc3ccccc3c(=O)o2)cc1 returned Rab9 promoter act 1.4µM, ELG1 genotoxic inconclusive, FLuc counter 0.43µM, ELG1 DNA repair inconclusive, NPC1 prom act 3.5µM and SMN2 splice enh 16µM.
COc1ccc(N2CCN(c3oc(/C=C/c4ccc(F)cc4)nc3C#N)CC2)cc1 was read as FLuc counter inactive and SMN2 splice enh inactive.
For O=[N+]([O-])c1ncccc1OCc1ccc(Cl)c(Cl)c1 the results were Rab9 promoter act inconclusive, ELG1 genotoxic 18µM, FLuc counter 24µM, ELG1 DNA repair inconclusive and NPC1 prom act inconclusive.
For COC1CCCN(C(=O)c2ccc3nc(Cc4cccc(Cl)c4)oc3c2)C1 (stereo not drawn) the results were Rab9 promoter act inconclusive, ELG1 genotoxic inactive, FLuc counter inactive, ELG1 DNA repair inactive and NPC1 prom act inactive.
For COc1cccc(NC(=O)Cn2c(=O)n(CC(=O)NCc3ccc(C)cc3)c(=O)c3sccc32)c1 the results were FLuc counter inactive and SMN2 splice enh inactive.
CC1=C(C(=O)Nc2ccc(F)cc2F)C2(CCN(C(C)C)CC2)OC1=O was read as FLuc counter inactive.
CC(C)CC(=O)Nc1ccc(Nc2ccccc2)cc1 was read as Rab9 promoter act inactive, ELG1 genotoxic inactive, FLuc counter 19µM, ELG1 DNA repair inactive, NPC1 prom act inactive and SMN2 splice enh inactive.
CCc1ccc(C(=O)Nc2cccc(-c3nn[nH]n3)c2)s1 was read as Rab9 promoter act inactive, ELG1 genotoxic inactive, FLuc counter 1.5µM, ELG1 DNA repair inactive and NPC1 prom act inactive.
For O=C(Nc1ccc(N2CCCC(O)C2)cc1)c1snc2c(=O)[nH]cnc12 (stereo not drawn) the results were Rab9 promoter act inactive, ELG1 genotoxic inconclusive, FLuc counter 2.1µM, ELG1 DNA repair inactive, NPC1 prom act inactive and SMN2 splice enh inconclusive.
Screening O=C(CN1C(=O)C(c2ccc(F)cc2)=NC12CCCCCC2)Nc1ccccc1Cl returned FLuc counter inactive and SMN2 splice enh inactive.
Screening Cc1cccc(C)c1NC(=O)CN(C)S(=O)(=O)c1ccc2c(c1)n(C)c(=O)c(=O)n2C returned FLuc counter inactive and SMN2 splice enh inactive.
Cc1noc(N)c1C(=O)Nc1ccc(C(C)(C)C)cc1 was read as Rab9 promoter act 3.2µM, ELG1 genotoxic inconclusive, FLuc counter 3.4µM, ELG1 DNA repair inconclusive, NPC1 prom act 2.5µM and SMN2 splice enh inconclusive.
Screening CC(C)(C)OC(=O)N1CCC(c2c(C(=O)N3CCN(c4ccccc4F)CC3)cnn2-c2ccccc2Cl)CC1 returned FLuc counter inactive.
COc1cccc(C(=O)NC2CCCC2)c1 was read as Rab9 promoter act inactive, ELG1 genotoxic inactive, FLuc counter inactive, ELG1 DNA repair inconclusive, NPC1 prom act inactive and SMN2 splice enh inactive.
`COc1ccc(CCNC(=O)c2cc(=O)c3ccc(C)cc3o2)cc1OC` gave Rab9 promoter act inactive, ELG1 genotoxic inactive, FLuc counter inactive, ELG1 DNA repair 16µM, NPC1 prom act inactive and SMN2 splice enh inactive.
For CCOc1ccc(NC(=O)CC2C(=O)N(c3ccccc3)C(=O)N2Cc2ccc3c(c2)OCO3)cc1 (stereo not drawn) the results were FLuc counter inactive and SMN2 splice enh inactive.
